A selection: hits, their analogues and other compounds. The true share with any hit is near 14%.
Pf growth 96h – P. falciparum growth inhibition at 96 hour, primary screen for plastid delayed-death inhibitors; P. falciparum luciferase reporter growth, 96 h; Potency, µM (top dose mostly 28.7 µM), without a hit: at the highest dose activity change, negative = inhibition, actives largely listed as inhibitors; 6.9% of 320,000 active; further: potency means the concentration at half of the fitted maximal effect
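Two parasite generations (96 h, 37 C, 5% CO2) of compound exposure in infected erythrocytes (0.05% parasitemia, 2% hematocrit). Luciferase-reporter P. falciparum; decreased luminescence indicates inhibited growth, aimed at apicoplast-acting delayed death.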
HCMV antiviral – human cytomegalovirus inhibition; HFF cells, HCMV-luciferase reporter, 72 h; hits give low values; activity change, negative = inhibition, % at 57.5 µM; 4.5% of 410,000 active; AID 1259415; in the data active means activity change below about -60%; inconclusive means no clear call, values can overlap the other calls; inactive means above about -39%
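Luciferase read-out from HCMV-luciferase-infected HFFs (MOI 1 PFU/cell) 72 h post infection at 37C; compounds added after 16 h cell attachment; activity normalized between buffer-only basal and Salinomycin (10uM) inhibitor controls.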
Pf growth 48h – P. falciparum growth inhibition at 48 hours (one generation); P. falciparum luciferase growth in erythrocytes, 48 h; Potency, µM (highest dose often 28.7 µM), without a hit: top-dose activity change, negative = inhibition, hits mostly inhibitors; 5.9% of 310,000 active; further: potency means the concentration at half of the fitted maximal effect
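Luciferase-expressing parasites in RBCs, 2% Hct / 0.1% parasitemia final; RPMI 1640 + 0.5% Albumax; 37 C, 5% CO2, one generation; luminescence read-out, lower signal = inhibition.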
Sm TGR block – blocks Schistosoma mansoni thioredoxin glutathione reductase; Q962Y6; purified TGR, DTNB reduction, TNB absorbance 405 nm; Potency, µM (highest dose often 114 µM), without a hit: at the highest dose activity change, negative = inhibition, hits mostly inhibitors; 3% of 360,000 active; AID 485364; further: potency means the concentration at half of the fitted maximal effect; nearly all actives have a fitted effect of over 60% in size
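First, TGR (20 nM dispensed) and NADPH were mixed with compound. Second, a 15 min room-temperature incubation followed. Third, further NADPH and then DTNB were added to start the reaction. Finally, TNB absorbance was monitored kinetically.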
Giardia FBPA inh – Giardia lamblia aldolase inhibition. A8B2U2. purified Giardia FBPA. Potency, µM (doses to about 59.6 µM), without a hit: top-dose activity, negative = inhibition, hits mostly inhibitors. 0.71% of 290,000 active; further: potency means the concentration at half of the fitted maximal effect; nearly all actives have a fitted effect of over 55% in size
Target sequence (A8B2U2 whole entry, looked up): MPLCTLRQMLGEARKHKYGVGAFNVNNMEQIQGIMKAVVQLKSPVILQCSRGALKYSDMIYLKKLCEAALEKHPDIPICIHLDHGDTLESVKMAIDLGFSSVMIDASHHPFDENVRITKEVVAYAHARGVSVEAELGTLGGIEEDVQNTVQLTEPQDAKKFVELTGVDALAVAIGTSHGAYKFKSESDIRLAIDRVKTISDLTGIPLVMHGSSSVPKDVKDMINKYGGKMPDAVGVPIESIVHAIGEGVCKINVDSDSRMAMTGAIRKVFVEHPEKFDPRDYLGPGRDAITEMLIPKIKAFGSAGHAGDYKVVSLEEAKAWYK
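40 nM FBPA preincubated 10 min at RT with compound (up to 57.5 uM final), then substrate plus GAPDH/TPI/NAD/arsenate coupling and diaphorase/resazurin added. Fluorescence read after 20 min at RT, 525/598 nm.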
* = called active by the depositor; ? = inconclusive; · = not tested or not shown; ! = repeats disagree; [ ] = dose if it differs, or a comment. Unless noted, the call rests on the fitted dose curve; in most records, active means well fitted curve in the direction sought with a large enough effect; inconclusive means small, poorly fitted or top-dose-only effect, or another doubt; inactive means no such curve, though single readings can be large; an effect the other way counts as inactive or inconclusive. On the % scale 0 is the no-effect control and ±100 the full control effect.

SMILES	Pf growth 96h	HCMV antiviral	Pf growth 48h	Sm TGR block	Giardia FBPA inh
CC12CCC(=O)N1C(C(=O)Nc1ccc(S(=O)(=O)N3CCCCC3)cc1)CS2 (centres undefined)	0%	-6	?	-1%	·
Cc1ccc(Cl)cc1N1CCN(C(=O)C2CCCN(Cc3nc(-c4cccc(Cl)c4)oc3C)C2)CC1 (centres undefined)	·	-69*	·	23%	·
O=C1NC[C@H](Cc2ccccc2)N(CC2CCN(CCCCc3ccccc3)CC2)C1=O	·	-14	·	·	·
COc1cccc(/C=C/C(=O)OCC(=O)Nc2ccc3c(c2)OCO3)c1	·	-97*	·	·	·
CC(=O)n1cc([C@H]2C=C(C(=O)N3CCN(Cc4ccccc4)CC3)O[C@@H](OCCCCO)C2)c2ccccc21	5.2µM*	·	?	35µM*	-12%
COc1ccc(NC(=O)COC(=O)CNC(=O)C2CCCCC2)cc1OC	·	-11	·	·	·
O=C(/C=C/c1ccco1)Nc1ccccc1N1CCOCC1	27%	-30	17%	20µM*	10%
CCCCCCCNC1=CC(=O)CC(c2ccco2)C1 (centres undefined)	10µM*	19	2.3µM*	0%	-20%
CN(C)CCNC(=O)/C(=C/c1ccc(-c2ccc(Cl)cc2)o1)NC(=O)c1ccccc1	29%	-36	13µM*	3%	5%
c1ccc(-c2nc(N3CCOCC3)c3ccccc3n2)nc1	?	?	7.4µM*	3%	12%
CC1CCCCN1C(=O)C(Cc1ccccc1)N1C(=O)C2CCCCC2C1=O (centres undefined)	13µM*	3	-4%	-5%	4%
Cc1cccc(-c2nc(NCCCN3CCOCC3)c3ccccc3n2)c1	2.9µM*	81	·	4%	-24%
COc1ccc(CCN(C)C(=O)c2cc(S(=O)(=O)N3CCCCC3)ccc2Cl)cc1OC	?	-12	13µM*	0%	·
COc1ccc(C(=O)N2CCC(c3noc4ccccc34)CC2)cc1OC	·	-65*	·	·	·
CC(=O)c1cccc(NC(=O)c2ccccc2N(C)S(=O)(=O)c2ccc(C)cc2)c1	13µM*	140	?	3%	3%
Cc1nn(C(=O)c2ccc(Cl)cc2)c(C)c1S(=O)(=O)N1CCOCC1	·	-2	·	?	·
Cc1cccc(CN2CCC(Oc3ccc(C(=O)N4CCCC4)cc3)CC2)n1	2.3µM*	-31	?	-3%	-27%
O=C1c2ccc([N+](=O)[O-])cc2NC(c2ccco2)N1/N=C/c1ccco1 (centres undefined)	?	-11	33%	40µM*	-23%
Cc1ccc(-c2c3c(nc4sc(C(N)=O)c(N)c24)CCC3)cc1	?	-87*	29%	-8%	0%
O=C(N[C@H]1CC[C@@]23CCCN2C(=O)CCC[C@H]3[C@H]1Cc1ccccc1)C1CCOC1 (some centres undefined)	·	-10	·	·	·
COc1ccc(Cl)cc1NC(=S)Nc1cccc(C)c1	0%	?	1%	-1%	1%
C[N+]1(CCCCSc2ccc(O)cc2)CCCCC1	-12%	?	9.3µM*	-16%	9%
O=C(Nc1nc(-c2ccc(Cl)s2)cs1)c1ccco1	60%	16	41%	40µM*	-1%
O=C1c2ccccc2/C(=C\c2ccc(Br)nc2)N1c1ccccc1	·	12	·	·	·
CCOC(CN=c1nc(N(C)C)ss1)OCC	·	5	·	·	·
SMILES	Pf growth 96h	HCMV antiviral	Pf growth 48h	Sm TGR block	Giardia FBPA inh
Cc1ccc(N2C(=O)C3CCCN3C2=S)c(C)c1 (centres undefined)	?	-4	?	-3%	·
COc1ccc(Nc2nc(N3CCN(S(=O)(=O)N(C)C)CC3)nc3ccccc23)cc1	8.3µM*	-85*	10µM*	2%	4%
COc1cccc(OC)c1C(=O)Nc1ccc(S(=O)(=O)Nc2nccc(C)n2)cc1	·	-5	·	4%	·
CCOC(=O)N1CCN(Cc2nc3cc(NC(=O)c4ccccc4[N+](=O)[O-])ccc3n2C(C)C)CC1	·	-29	·	-6%	·
CCCCN(C(=O)COC(=O)COc1c(C)cc(C)cc1C)c1c(N)n(CCC)c(=O)[nH]c1=O	2%	19	3%	0%	·
CCOC(=O)N1CCN(C(=O)COc2cc(=O)n(CC)c3ccccc23)CC1	36%	164	-12%	8%	5%
N#Cc1ccc2c(c1)C[C@]1(c3ccsc3)Oc3c(c(=O)oc4ccccc34)C2O1	?	·	?	7.1µM*	-1%[12.9 µM]
CCCCNc1nc(-c2ccccc2)c(C(=O)OCC)cc1C#N	?	-3	?	12%	-1%
Cc1ccc(C(=O)C[n+]2cc(Br)cc(Br)c2)cc1[N+](=O)[O-]	?	-32	9.3µM*	32µM*	-1%
COc1ccc(/C(C)=N/NC(=O)c2cccc(S(=O)(=O)N3CCCC3)c2)c(O)c1	?	-90*	?	-2%	·
CN(CC1CCOCC1)C(=O)CC1C(=O)NCCN1Cc1cccc(F)c1 (centres undefined)	84%	57	?	?	-20%
COC(=O)CC1Oc2cc3oc4c5ccccc5oc(=O)c4c3cc2O1 (centres undefined)	·	·	·	·	3%
CC(=O)[C@]1(O)Cc2c(O)c3c(c(O)c2[C@@H](O[C@H]2C[C@H](N)[C@H](O)[C@H](C)O2)C1)C(=O)c1c(O)cccc1C3=O	1.5µM*	·	2.4µM*	·	?
COC(=O)c1ccccc1NC(=S)N(Cc1ccc2c(c1)OCO2)Cc1cc2cc(C)ccc2[nH]c1=O	5%	?	?	0%	-1%
Cc1oc(-c2ccccc2F)nc1CS(=O)(=O)CC(=O)N1CCN(c2ccccc2)CC1	-4%	-19	·	-12%	1%
NS(=O)(=O)c1ccc(CCNC(=O)Nc2ccc(Cl)c(Cl)c2)cc1	·	?	3%	-12%	-6%
COc1ccc(Cl)cc1NC(=O)C(C)N(C)Cc1ccc(C(F)(F)F)cc1 (centres undefined)	2.1µM*	-87*	7.4µM*	?	-1%
CCN(CC)CCN1C(=O)C(=O)/C(=C(/O)c2ccc(S(=O)(=O)N3CCOCC3)cc2)C1c1ccc(C(C)C)cc1 (centres undefined)	4%	28	13%	-2%	3%
Cc1ccc(-n2c(C)cc(/C=C3/C(=O)NC(=O)N(Cc4ccco4)C3=O)c2C)cc1	?	-37	-21%	-33%	1%
O=C(NCCc1ccccc1Cl)C1CCC(=O)N(CC2CCCCC2)C1 (centres undefined)	13µM*	-36	-9%	5%	6%
CC1(C)OC(=O)C2=C(C[C@@H](CCc3ccccc3)O[C@@H]2c2ccc(Cl)cc2)O1	·	-8	·	·	·
CCn1c(O)c(N=NC(=O)c2cccnc2)c2cc(Br)ccc21	?	-26	10µM*	3%	2%
C=CCNCC(=O)Nc1sc2c(c1C(=O)Nc1ccc(OC)cc1OC)CCC2	32%	0	12µM*	·	0%
O=C(NCCOCCn1c(=O)oc2ccccc21)Nc1cccc(Cl)c1	·	-4	·	3%	·
COc1ccc(OC)c(NC(=O)c2c(NCc3ccc(OC)c(OC)c3)sc3c2CCC(C)C3)c1 (centres undefined)	·	3	·	-1%	·
CCC(C)NC(=O)CSc1nnc(-c2cc(-c3ccc(C)cc3)nc3ccccc23)n1N (centres undefined)	12µM*	105	·	-17%	4%
COc1ccc(C2/C(=C(/O)c3ccc(F)cc3)C(=O)C(=O)N2CCCN(C)C)cc1 (centres undefined)	·	-83*	·	·	·

Compound activity as filed in PubChem BioAssay.
